Sampled rows, rich in hits. Any-hit rate of the full collection: about 7.4%.
FLuc modulator = counter-screen for miR-21 project: firefly luciferase inhibitors or activators. P08659. purified FLuc, Km substrates, luminescence inhibition. Potency, µM (top dose mostly 57.5 µM), for the others: top-dose activity change, negative = inhibition, hits mostly inhibitors. actives 6.9% (n = 360,000). AID 588342;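 also: plate controls were vehicle for no effect and reference inhibitor for full effect; nearly all actives have a fitted effect of over 55% in size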
Target sequence (P08659 whole entry, looked up): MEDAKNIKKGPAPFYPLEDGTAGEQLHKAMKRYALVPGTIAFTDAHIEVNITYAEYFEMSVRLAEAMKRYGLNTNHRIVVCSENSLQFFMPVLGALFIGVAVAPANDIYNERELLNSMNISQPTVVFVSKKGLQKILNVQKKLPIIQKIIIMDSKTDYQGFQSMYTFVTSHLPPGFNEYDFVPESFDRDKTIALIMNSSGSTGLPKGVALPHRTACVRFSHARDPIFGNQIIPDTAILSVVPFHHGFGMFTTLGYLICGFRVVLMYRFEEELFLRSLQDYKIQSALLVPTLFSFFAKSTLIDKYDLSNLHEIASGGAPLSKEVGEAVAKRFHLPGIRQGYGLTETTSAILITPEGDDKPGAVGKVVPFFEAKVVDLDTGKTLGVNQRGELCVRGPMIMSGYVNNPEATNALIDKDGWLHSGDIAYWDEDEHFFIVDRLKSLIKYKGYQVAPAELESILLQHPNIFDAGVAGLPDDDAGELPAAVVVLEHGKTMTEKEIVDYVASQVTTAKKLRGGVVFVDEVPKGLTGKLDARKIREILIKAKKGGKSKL
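Purified P. pyralis luciferase (10nM final) with 10uM D-luciferin and 10uM ATP (Km levels) in 50mM Tris acetate pH 7.5, 10mM Mg acetate, 0.01% Tween-20, 0.05% BSA; qHTS 6-point titration, ~60 µM downward; luminescence read.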
NPC1 prom act = activates the NPC1 promoter; Huh7 NPC1 promoter luciferase reporter, 24 h; actives 2.4% (n = 320,000); Potency, µM (doses to about 9.22 µM), for the others: at the highest dose activation, usual class: activators; also: % of control where 0% means no effect; nearly all actives have a fitted effect of over 60% in size
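Quantitative HTS used a cell-based reporter: Huh7 cells stably bearing the NPC1 promoter upstream of luciferase were treated with compounds for 24 h, and promoter activation was read as luminescence.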
Rab9 promoter act = activators of Rab9 promoter; Huh7 Rab9 promoter-luciferase reporter, luminescence, 24 h; Potency, µM (series often up to 9.22 µM), for the others: at the highest dose activation, negative = inhibition, hits mostly activators; actives 2.8% (n = 320,000); also: % of control where 0% means no effect; nearly all actives have a fitted effect of over 60% in size
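Promoter activation is measured as luciferase luminescence in Huh7 cells stably transfected with a Rab9 promoter–luciferase construct, following 24 h compound exposure at 37 °C and 10 min reagent incubation at ambient temperature.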
Luc counter = counter-screen: inhibitors of Kinase-Glo firefly luciferase; Kinase-Glo luciferase, ATP luminescence, 8 min; actives 0.28% (n = 200,000); Potency, µM (highest dose often 38.3 µM), for inactives: at the top dose activity change, negative = inhibition, usual class: inhibitors; Q27757; also: % is scaled to controls: 0 for no effect and ±100 for the full control effect; nearly all actives have a fitted effect of over 60% in size
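Substrate mix (final 50 mM imidazole pH 7.2, 50 mM KCl, 7 mM MgCl2, 10 uM ATP, 0.01% Tween 20, 0.05% BSA) plus pin-tool compound, then Kinase-Glo detection mix; 8 min ambient, luminescence read.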
ELG1 genotoxic = genotoxicity induction in ELG1-luciferase HEK293T cells | HEK293T ELG1-luciferase reporter, luminescence, 16 h | AID 504466 | Potency, µM (top dose mostly 46 µM), without a hit: at the top dose activity change, positive = activation, actives largely listed as activators | actives 1.3% (n = 330,000); also: % of control where 0% means no effect; nearly all actives have a fitted effect of over 60% in size
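Luminescence read-out: rising ELG1-luciferase signal, reflecting elevated ELG1 protein under genetic stress, flags genotoxic compounds. Cells were treated for 16 hr at 37 °C before ONE-Glo detection.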
SMN2 splice up = increases expression of the SMN2 splice variant; HEK293 SMN2-luciferase splicing reporter, luminescence, 30-36 h; actives 2.8% (n = 210,000); Potency, µM (top dose mostly 46.1 µM), for the others: at the top dose activity change, positive = activation, actives largely listed as activators; also: % of control where 0% means no effect; nearly all actives have a fitted effect of over 55% in size
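HEK293 cells carry an SMN2 […]–luciferase reporter in which exon 7 inclusion puts luciferase in frame. Cells were plated 10-12 h before compound addition, then incubated 30-36 h at 37C. ONE-Glo luminescence was read; sodium butyrate at 4.5 mM final served as control.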
An asterisk follows results filed as active; [ ] = dose if it differs, or a comment. Calls follow the shape of the dose curve; as a rule, active = well fitted curve in the direction sought with a large enough effect; inconclusive = small, poorly fitted or top-dose-only effect, or another doubt; inactive = no such curve, though single readings can be large; an effect the other way counts as inactive or inconclusive. Potency is read from the fitted curve at half-maximal effect.

COC(=O)c1sc2nc(-c3ccco3)ccc2c1N was read as FLuc modulator 0.38µM*, NPC1 prom act 1.4µM*, Rab9 promoter act 1.1µM*, Luc counter inconclusive, ELG1 genotoxic inconclusive and SMN2 splice up 6.3µM*.
For CCOC(=O)Cn1cnc2c(cnn2-c2ccc(C)c(C)c2)c1=O the results were FLuc modulator 21µM* and SMN2 splice up 25%.
For COc1ccc(NC(=O)/C(C#N)=C/c2ccc(Br)o2)cc1 the results were FLuc modulator -11%, NPC1 prom act 10%, Rab9 promoter act 18%, Luc counter -1%, ELG1 genotoxic 2% and SMN2 splice up inconclusive.
Cc1ccc(-c2cnn(-c3cccc([N+](=O)[O-])c3)c2N)cc1 was read as FLuc modulator 12µM*, NPC1 prom act 2.2µM*, Rab9 promoter act 3.2µM*, Luc counter -10%, ELG1 genotoxic inconclusive and SMN2 splice up 29%.
COc1ccc(C(=O)c2oc3ccccc3c2N)cc1 was read as FLuc modulator 11µM*, NPC1 prom act 3.5µM*, Rab9 promoter act inconclusive, Luc counter -3%, ELG1 genotoxic 9.2µM* and SMN2 splice up 13µM*.
`COc1ccc(CCN(C)CCC(=O)Nc2cc(C)ccc2C)cc1OC` gave FLuc modulator 13µM*, NPC1 prom act 1%, Rab9 promoter act -2%, Luc counter -1%, ELG1 genotoxic -1% and SMN2 splice up -7%.
`CCOC(=O)C1CCC(CN(Cc2ccc(OC)cc2)S(=O)(=O)c2ccc(F)c(C(=O)Nc3ccc(C)c(C)c3)c2)CC1` (stereo unspecified) gave FLuc modulator 0%.
`COC(=O)c1cc2c(s1)c1cnn(Cc3ccccc3F)c(=O)c1n2C` gave FLuc modulator 7%, NPC1 prom act 1% and Rab9 promoter act 2%.
`COc1ccc(OC)c(C(=O)c2coc3ccc(OC(C)=O)cc23)c1` gave FLuc modulator -17%, NPC1 prom act 1%, Rab9 promoter act 4%, Luc counter -1%, ELG1 genotoxic 0% and SMN2 splice up 1%.
For N#Cc1ccc(C(=O)NC2CCCCCCC2)cc1 the results were FLuc modulator 21µM*, NPC1 prom act 1.8µM*, Rab9 promoter act 1.4µM* and ELG1 genotoxic inconclusive.
O=C(O)c1ccc(N/N=C/C=C/c2ccccc2[N+](=O)[O-])cc1 was read as FLuc modulator 3.4µM*, NPC1 prom act 1.4µM*, Rab9 promoter act 1.4µM*, Luc counter -7%, ELG1 genotoxic inconclusive and SMN2 splice up 8.9µM*.
`CO[C@]1(NC(=O)C2SC(=C(C(N)=O)C(=O)O)S2)C(=O)N2C(C(=O)O)=C(CSc3nnnn3C)CS[C@H]21` (stereo partly specified) gave Luc counter 3%[17.1 µM] and SMN2 splice up -1%[20.6 µM].
For Cc1c2cnn(CC(=O)O)c(=O)c2c(C)n1Cc1ccccc1 the results were FLuc modulator 8%, NPC1 prom act 2%, Rab9 promoter act -1%, Luc counter -4%, ELG1 genotoxic 6% and SMN2 splice up 0%.
For CC(C)Sc1nc(N)c2c3c(sc2n1)CN(C)CC3 the results were FLuc modulator 24µM*, NPC1 prom act inconclusive, Rab9 promoter act inconclusive, Luc counter 1%, ELG1 genotoxic inconclusive and SMN2 splice up 11µM*.
Screening Cc1ccc2oc(C(=O)Nc3nonc3C)c(C)c2c1 returned FLuc modulator 7.6µM*, NPC1 prom act inconclusive, Rab9 promoter act 3.2µM* and ELG1 genotoxic inconclusive.
For CCc1nn(C(C)C(=O)N2CCN(c3cccc(C(F)(F)F)c3)CC2)c(=O)c2cc3occc3n12 (stereo unspecified) the results were FLuc modulator inconclusive and SMN2 splice up 3%.
`COc1ccccc1OCC(=O)N(Cc1ccc(N(C)C)cc1)CC1CCCO1` (stereo unspecified) gave FLuc modulator 5% and SMN2 splice up 0%.
O=[N+]([O-])c1cc(C(F)(F)F)ccc1NCCOc1ccccc1 was read as FLuc modulator 13µM*, NPC1 prom act inconclusive, Rab9 promoter act inconclusive, Luc counter -3%, ELG1 genotoxic inconclusive and SMN2 splice up inconclusive.
`COC(=O)CC1Oc2ccc(C)cc2-n2cc(-c3ccc(C)cc3)nc21` (stereo unspecified) gave FLuc modulator -2% and SMN2 splice up -18%.
COc1ccccc1CCC(=O)Nc1ccc2c(c1)CN(Cc1ccc(CO)o1)CC2 was read as FLuc modulator -10%, NPC1 prom act -2%, Rab9 promoter act 2% and ELG1 genotoxic -7%.
`O=C(COc1ccc(F)cc1)Nc1ccc(OCc2cc(=O)n3ccsc3n2)cc1` gave FLuc modulator -4% and SMN2 splice up -7%.
`O=C(O)c1cc(C2CC2)nn1-c1ccccc1` gave FLuc modulator 0%, NPC1 prom act -2%, Rab9 promoter act 2%, Luc counter 0%, ELG1 genotoxic 13% and SMN2 splice up 5%.
For C[C@@]12C=Cc3occc3C1CC[C@@]13C[C@@H](CCC12)[C@@](O)(CO)C3 (stereo partly specified) the results were Luc counter 4%[39.9 µM].
`O=C(c1ccc2nc(N3CCCCC3)sc2c1)N1CCN(Cc2ccc3c(c2)OCO3)CC1` gave FLuc modulator -13%, NPC1 prom act 11%, Rab9 promoter act -2%, Luc counter 3%, ELG1 genotoxic 23µM* and SMN2 splice up -64%.
Screening O=C(Nc1ccc(F)cc1)N1CCN(C(=O)c2nsc3ccccc23)CC1 returned FLuc modulator -8%.
`Cc1cccc(-c2nsc(SCC(=O)Nc3cc(C)on3)n2)c1` gave FLuc modulator 5%, NPC1 prom act 2%, Rab9 promoter act 5%, Luc counter -5%, ELG1 genotoxic 3% and SMN2 splice up -7%.
Screening O=C(N/N=C/c1cc2c3c(c1O)CCCN3CCC2)c1ccccc1O returned FLuc modulator 24µM*, NPC1 prom act -9%, Rab9 promoter act -26%, Luc counter -1%, ELG1 genotoxic -12% and SMN2 splice up -102%.
For O=C(Cc1ccccc1[N+](=O)[O-])NCCC1=CCCCC1 the results were FLuc modulator -14%, NPC1 prom act 8%, Rab9 promoter act 12%, Luc counter 0%, ELG1 genotoxic 9% and SMN2 splice up 7%.
`CCOC(=O)N/N=C\c1ccc(OC/C=C/c2ccccc2)c(OC)c1` gave FLuc modulator 12µM*, NPC1 prom act 3%, Rab9 promoter act 8% and ELG1 genotoxic -6%.
COc1ccc(CN(C)C(=O)c2cc(-c3ccccc3)nc3ccc(C)cc23)c(OC)c1OC was read as FLuc modulator inconclusive, NPC1 prom act -4%, Rab9 promoter act inconclusive and ELG1 genotoxic -19%.
Screening Cc1cccc(NC(=O)Cn2c(=O)n(Cc3ccccc3)c(=O)c3oc4ccccc4c32)c1C returned FLuc modulator 2%.
`CCOc1ccc(C(=O)NCC(=O)OCC(=O)Nc2cccc(S(=O)(=O)N3CCCC3)c2)cc1` gave FLuc modulator 4.3µM*, NPC1 prom act 0%, Rab9 promoter act -2% and ELG1 genotoxic 5%.
